Assay outcomes (PubChem BioAssay)
KB-V1 MDR tox – KB-V1 MDR subline cytotoxicity. KB-V1 MDR cells viability, CellTiter-Glo, 72 h. Potency, µM (highest dose often 46.1 µM), actives largely listed as cytotoxic. 400,000 compounds, 3.4% hits. AID 1347076; further: nearly all actives have a fitted effect of over 60% in size
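Compound-treated KB-V1 multidrug-resistant cells, 72 h, 37 degrees C; viability by CellTiter-Glo. Fitted qHTS curves give the values.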
HT1080NT lethal – kills 2HG-producing HT-1080-NT fibrosarcoma cells; 360,000 compounds, 1.6% hits; Potency, µM (titrated, usually from 46.1 µM), most hits filed as cytotoxic; AID 686970; HT-1080-NT fibrosarcoma viability, CellTiter-Glo ATP luminescence, 48 h;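 further: NT is the 2HG producing partner of a matched IDH1 knockdown line; nearly all actives have a fitted effect of over 55% in size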
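HT-1080-NT; 750 cells/well; 5% FBS RPMI; 48 h compound, 37 degrees C; CellTiter-Glo luminescence; curve fitting and curve-class assignment.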
ATXN2 expr inh – inhibitors of ATXN2 expression. HEK-293 ATXN2-luciferase reporter, luminescence, 24 h. Potency, µM (titrated, usually from 57 µM), usual class: inhibitors. 360,000 compounds, 0.72% hits. AID 1745845; further: nearly all actives have a fitted effect of over 55% in size
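qHTS (up to 57 uM final) was run with 24 h compound exposure of reporter cells at 37 °C. Each well was multiplexed: SteadyGlo luminescence measured ATXN2-luciferase expression after a fluorogenic Gly-Phe-AFC viability readout (25 uM final).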
KB-3-1 cytotox – kills parental KB-3-1 adenocarcinoma cells. KB-3-1 viability, CellTiter-Glo ATP luminescence, 72 h. Potency, µM (series often up to 46.1 µM), hits mostly cytotoxic. 400,000 compounds, 1.4% hits. AID 1347075; further: nearly all actives have a fitted effect of over 60% in size
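Multi-concentration cytotoxicity screen in KB-3-1 cells grown in DMEM lacking phenol red with 10% FBS. After 72 h at 37 °C with compound, ATP-dependent luminescence was recorded.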
S2 tox – viability counter-screen for ATXN expression inhibitors. S2 cells (HEK-293 line with an ATXN2-luciferase reporter) viability, CellTiter-Fluor protease fluorescence, 24 h. Potency, µM (top dose mostly 56.7 µM), actives largely listed as cytotoxic. 400,000 compounds, 0.49% hits; further: nearly all actives have a fitted effect of over 40% in size
HT1080 IDH1KD tx – toxicity to HT-1080 IDH1 knockdown cells (counter line) | HT-1080 IDH1 knockdown viability, ATP luminescence, 48 h | Potency, µM (highest dose often 46.1 µM), actives largely listed as cytotoxic | 360,000 compounds, 2% hits
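Using the IDH1-knockdown HT-1080 line run in the same batch and compound series as the NT line, viability after 48 h at 37 °C was determined by CellTiter-Glo luminescence and expressed as % activity.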
Each line names hits and unclear results; the compound was inactive in the other large screens. Compounds with a hit are over-represented: about 6.2% of the library has one in this group of screens. The call rests on the fitted dose curve; in most records, active means well fitted curve in the direction sought with a large enough effect; inconclusive means small, poorly fitted or top-dose-only effect, or another doubt; inactive means no such curve, though single readings can be large; an effect the other way counts as inactive or inconclusive.

Oc1ccc(-c2csc(Nc3ccc4c(c3)OCO4)n2)c(O)c1	S2 tox inconclusive
CC[n+]1c(/C=C/C=C/N(C(C)=O)c2ccccc2)sc2ccccc21	KB-V1 MDR tox inconclusive, HT1080NT lethal inconclusive, ATXN2 expr inh inconclusive, KB-3-1 cytotox 16.4µM, HT1080 IDH1KD tx inconclusive (no result: S2 tox)
CC(C)COc1cccc(C(=O)Nc2ccc(-c3nc4ncccc4o3)cc2)c1	KB-V1 MDR tox inconclusive, KB-3-1 cytotox inconclusive (no result: HT1080NT lethal, HT1080 IDH1KD tx)
CCOc1ccc(OCC(=O)c2c(O)c3ccccc3oc2=O)cc1	KB-V1 MDR tox inconclusive
COc1ccc(C(O)c2nc(-c3ccc4ccccc4c3)cs2)cc1 (centres undefined)	none
CC(=O)n1cc(N(C(=O)CCl)c2ccc(Cl)cc2)c2ccccc21	KB-V1 MDR tox inconclusive, HT1080NT lethal 2.3µM, KB-3-1 cytotox inconclusive, S2 tox 3.5µM, HT1080 IDH1KD tx 6.5µM (no result: ATXN2 expr inh)
CN1[C@@H]2CCC[C@@H]1CC(NC(=O)c1nn(C)c3ccccc13)C2 (some centres undefined)	none (no result: KB-V1 MDR tox, HT1080NT lethal, KB-3-1 cytotox, HT1080 IDH1KD tx)
CCN1C[C@@H]2[C@@H]3C(=O)N(Cc4ccccc4)C(=O)[C@@H]3[C@](CC)(C1=O)N2C(=O)c1ccc(Cl)c(Cl)c1	ATXN2 expr inh inconclusive
Cc1ccc(-c2cc(-c3cccc(F)c3)n[nH]2)c(O)c1	HT1080NT lethal inconclusive, HT1080 IDH1KD tx inconclusive
Cc1ccc(S(=O)(=O)CC(CN2CCCCC2)N2CCCCC2)cc1 (centres undefined)	HT1080NT lethal 18µM, ATXN2 expr inh inconclusive, KB-3-1 cytotox inconclusive, HT1080 IDH1KD tx 18µM
COc1ccc(OC)c(N(CCN2C(=O)c3ccccc3C2=O)C(=O)CCl)c1	KB-V1 MDR tox inconclusive, HT1080NT lethal inconclusive, KB-3-1 cytotox inconclusive, S2 tox 1.6µM, HT1080 IDH1KD tx 16µM (no result: ATXN2 expr inh)
O=C(Nc1ccc(S(=O)(=O)NC2=NCCCCC2)cc1)c1ccc([N+](=O)[O-])s1	KB-V1 MDR tox inconclusive, HT1080NT lethal inconclusive, ATXN2 expr inh inconclusive, KB-3-1 cytotox 6.5µM, HT1080 IDH1KD tx inconclusive
CC(C)(C)c1cc(C(c2cccnc2)N2CCN(CCO)CC2)cc(C(C)(C)C)c1O (centres undefined)	HT1080NT lethal 6.3µM, ATXN2 expr inh inconclusive, HT1080 IDH1KD tx 5µM (no result: S2 tox)
Cc1c(C)c2cccnc2c2ncccc12	KB-V1 MDR tox inconclusive, HT1080NT lethal 10µM, ATXN2 expr inh inconclusive, KB-3-1 cytotox 6.5µM, S2 tox inconclusive, HT1080 IDH1KD tx 5.2µM
COc1ccc(OCC(=O)Nc2cccc(-c3nc4ccccc4s3)c2C)cc1	none (no result: HT1080NT lethal, HT1080 IDH1KD tx)
CCN1CCC(O)(/C=C/c2ccc(C(C)C)cc2)C(C(=O)/C=C/c2ccc(C(C)C)cc2)C1 (centres undefined)	KB-V1 MDR tox inconclusive, HT1080NT lethal inconclusive, ATXN2 expr inh inconclusive, KB-3-1 cytotox inconclusive, HT1080 IDH1KD tx 21µM (no result: S2 tox)
COc1ccc(-c2cc3c(=O)n(CC(=O)NCCCN4CCC(Cc5ccccc5)CC4)ncn3n2)cc1	HT1080NT lethal inconclusive, ATXN2 expr inh inconclusive, KB-3-1 cytotox 20.6µM, HT1080 IDH1KD tx inconclusive
CCN(CC)CCNC(=O)c1ccc(NC(=O)Cc2ccc(OC)c(S(=O)(=O)N3CCOCC3)c2)cc1	none
O=C(CN1C(=O)c2ccccc2S1(=O)=O)NC1CCCCCC1	KB-V1 MDR tox inconclusive, HT1080NT lethal inconclusive
CCOC(=O)c1cccc(NC(=O)C2CCN(S(=O)(=O)c3c(C)noc3/C=C/c3ccc(C)cc3)CC2)c1	KB-3-1 cytotox inconclusive (no result: HT1080NT lethal, HT1080 IDH1KD tx)
COc1ccc(OCC(=O)c2c(O)c3ccccc3oc2=O)cc1	KB-V1 MDR tox 20.6µM, KB-3-1 cytotox inconclusive
CCOc1ccc2nc(Cl)c(C3CC(c4ccc(C)cc4)=NN3C(=O)CCCC(=O)O)cc2c1 (centres undefined)	none (no result: HT1080NT lethal, HT1080 IDH1KD tx)
O=C(NCc1ccccc1)C1Cc2c(-c3ccc(Cl)cc3)ccnc2O1 (centres undefined)	KB-V1 MDR tox 1.5µM, HT1080NT lethal inconclusive, KB-3-1 cytotox 5.8µM, HT1080 IDH1KD tx 0.73µM
Cn1c(Cc2ccccc2)nnc1SCC(=O)c1ccc(Br)s1	KB-V1 MDR tox 13µM, KB-3-1 cytotox inconclusive
Cc1cnc(C(=O)OCC(=O)NCc2ccc3c(c2)OCO3)cn1	none
O=C(NCCSc1c[nH]c2ccccc12)c1ccccc1Cl	KB-V1 MDR tox inconclusive (no result: HT1080NT lethal, HT1080 IDH1KD tx)
O=[N+]([O-])c1ccc(/C=[N+](\[O-])[C@@H]2CCCC[C@@H]2/[N+]([O-])=C/c2ccc([N+](=O)[O-])o2)o1	KB-V1 MDR tox 21µM, ATXN2 expr inh inconclusive, KB-3-1 cytotox inconclusive (no result: S2 tox)
O=C(Nc1ccc2nc(-c3cccnc3)[nH]c2c1)C1CCCCC1	HT1080NT lethal inconclusive, S2 tox inconclusive, HT1080 IDH1KD tx inconclusive
COc1ccc(N2CCN(c3oc(-c4ccccc4C)nc3S(=O)(=O)c3ccccc3)CC2)cc1	none (no result: HT1080NT lethal, ATXN2 expr inh, S2 tox, HT1080 IDH1KD tx)
CC1(C)CC2C1CCC1(O)CC2(C)CCC1N(O)c1ccc(C(=O)NCCO)cn1 (centres undefined)	ATXN2 expr inh 28µM, KB-3-1 cytotox inconclusive, S2 tox inconclusive
CN(c1ccccc1)c1ncccn1	none
O=C(c1nn(Cc2ccccc2)c(=O)c2ccccc12)N1CCN(c2ccccn2)CC1	KB-V1 MDR tox 2.3µM
CC(=O)c1cccc(NC(=O)c2cc(C)nc3c2c(C)nn3-c2cccc(Cl)c2C)c1	none (no result: HT1080NT lethal, HT1080 IDH1KD tx)
